MPTP inh = permeability transition pore inhibition | inhibition, % at 10 µM | hit rate 1.4% among 360,000 | isolated mouse mitochondria, Ca2+ swelling absorbance, 30 min;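 active = inhibition of 50% or more, scaled per plate between neutral and stimulator controls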;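 also: 0% = DMSO wells given calcium and 100% = 1 mM EGTA wells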
Beta apoptosis = beta cell apoptosis inhibition. INS-1E cytokine-induced death, ATP luminescence, 48 h; percent of positive-control rescue, neutral wells zero. protection from apoptosis, % (no concentration beside the values). hit rate 0.8% among 300,000. AID 435005;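 active = Every replicate reaches about 75%, or at least half do and their mean reaches it too, limit read from the data; inconclusive = At least half of replicates reach the limit but their mean does not; inactive = Under half of replicates reach the limit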;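 also: 0% = cytokine-treated negative control wells and 100% = positive control rescue; higher means more ATP so stronger rescue from cytokine killing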
SKKanGAS inh = blocks kanamycin growth of S. pyogenes SKKanGAS strain; BacTiter-Glo, 6 h; inhibition, % at 7.5 µM; hit rate 1.3% among 300,000; AID 1662;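 active = mean replicate score, as percent of positive control median, at least 50; inconclusive = mean below 50 but one replicate at or above 50; inactive = mean and every replicate below 50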;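 also: strain carries kanamycin resistance gene driven by streptokinase promoter and grows in 40 µg/ml kanamycin; loss of luminescence reflects streptokinase promoter inhibition or plain growth inhibition; 0% = median of DMSO wells and 100% = positive control at its reference dose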
Mdm2 MdmX PPI = disrupts the human Mdm2-MdmX interaction. AID 485346. inhibition, % at 8 µM. hit rate 3% among 330,000. O15151+Q00987. SaOS-2 split-luciferase Mdm2/MdmX complementation, luminescence;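 active = inhibition of at least 50% at 8 µM in the primary screen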
Target sequence (O15151 whole entry, looked up): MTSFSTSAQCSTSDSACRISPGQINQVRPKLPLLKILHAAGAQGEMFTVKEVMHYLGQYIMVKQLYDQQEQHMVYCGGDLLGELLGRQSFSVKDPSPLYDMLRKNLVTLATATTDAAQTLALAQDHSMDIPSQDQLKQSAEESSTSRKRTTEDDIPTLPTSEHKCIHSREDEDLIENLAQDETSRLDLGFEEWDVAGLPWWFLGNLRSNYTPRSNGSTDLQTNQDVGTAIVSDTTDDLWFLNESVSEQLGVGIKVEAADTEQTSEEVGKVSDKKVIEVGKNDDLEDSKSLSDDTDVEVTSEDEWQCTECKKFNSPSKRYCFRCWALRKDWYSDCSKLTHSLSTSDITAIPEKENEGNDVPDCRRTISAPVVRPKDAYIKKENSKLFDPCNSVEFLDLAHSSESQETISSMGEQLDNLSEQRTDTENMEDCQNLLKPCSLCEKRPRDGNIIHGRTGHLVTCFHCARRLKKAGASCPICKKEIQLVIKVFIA
Target sequence (Q00987 whole entry, looked up): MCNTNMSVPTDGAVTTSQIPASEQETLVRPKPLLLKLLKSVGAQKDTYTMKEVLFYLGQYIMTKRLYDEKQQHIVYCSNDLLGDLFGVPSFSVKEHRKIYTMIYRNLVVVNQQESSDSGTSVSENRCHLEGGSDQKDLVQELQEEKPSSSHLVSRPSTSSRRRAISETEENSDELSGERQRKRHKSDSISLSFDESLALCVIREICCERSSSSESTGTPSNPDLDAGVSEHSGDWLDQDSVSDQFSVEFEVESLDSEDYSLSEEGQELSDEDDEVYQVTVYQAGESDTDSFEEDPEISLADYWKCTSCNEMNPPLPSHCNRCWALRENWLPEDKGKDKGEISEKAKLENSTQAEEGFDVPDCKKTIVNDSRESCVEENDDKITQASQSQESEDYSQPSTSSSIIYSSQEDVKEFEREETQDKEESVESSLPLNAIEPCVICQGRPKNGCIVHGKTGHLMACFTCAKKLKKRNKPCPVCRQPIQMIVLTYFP
Calb FLC = affects C. albicans growth with fluconazole. hit rate 0.57% among 300,000. C. albicans CaCi-2 (fluconazole-resistant clinical isolate) + fluconazole, Alamar Blue growth, 48 h. growth inhibition, % (concentration not given with the values);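 active = growth inhibition above about 58% in most replicates, limit read from the data, passing the limit was not always enough; inconclusive = exactly half the replicates above a set limit; inactive = most replicates below a set limit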;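 also: all wells also contain fluconazole at 8 µg/ml as a sub-toxic cotreatment; 0% = median of DMSO wells and 100% = median of geldanamycin control wells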
CSC inhib = blocks cancer stem cells; cancer stem cell-like cells viability, luminescence; inhibition, % at 7.5 µM; hit rate 1.1% among 300,000; in the data active = inhibition above about 75%; inconclusive = no clear call, values can overlap the other calls; tested in HMLE shEcad cells
* = called active by the depositor; ? = inconclusive; · = no result given. Shown are actives, neighbours in structure and some others; about 5.4% of the full set was active somewhere.

SMILES | MPTP inh | Beta apoptosis | SKKanGAS inh | Mdm2 MdmX PPI | Calb FLC | CSC inhib
C=CCn1c(NC(=O)c2ccccc2)nc2ccccc21 | 1 | · | 65* | 21 | 32 | 12
COC(=O)[C@]12CCCCC=C1N(Cc1ccc3c(c1)OCO3)C(=O)[C@H](CC(=O)NCc1ccccc1)C2 | 2 | · | · | · | · | ·
CC(C)(C)c1ccc(-c2nc(NCc3cccnc3)c3ccccc3n2)cc1 | 3 | 12 | 27 | 11 | 4 | 133*
O=C(Nc1ncc(Cc2cccc(Cl)c2)s1)c1cccs1 | 0 | -1 | 95* | -42 | -2 | ·
C/C(=N\NC(=S)NCCc1ccccc1)c1ccc(Cl)cc1Cl | 1 | 4 | 91* | 11 | -10 | 57
Cc1noc(C)c1NC(=O)Nc1cccc2c1O[C@H](CN(C)C(=O)Nc1ccc(C(F)(F)F)cc1)[C@@H](C)CN([C@H](C)CO)C2=O | 0 | 1 | · | 11 | · | ·
O=C1C=C(c2ccc(F)cc2OCc2ccccc2)C[C@@H](c2ccc(F)cc2)C1 | 1 | 65 | · | 13 | · | 93*
CS(=O)(=O)C1=C(O)C(=O)N(c2ccccc2)C1c1ccccc1 (configuration not stated) | 5 | -4 | -3 | -6 | -2 | ·
Cc1ccc(C)c(N2CCN(C(=O)c3ccc4c(c3)c(C)c(C)n4C)CC2)c1 | -1 | -5 | 24 | 32 | -9 | 82*
COc1ccc2nc(N3C(=O)CC(Cc4cc(C)cc(C)c4)C3=O)sc2c1 (configuration not stated) | -1 | -5 | 18 | 28 | 0 | 1
Cc1ccc(Oc2nc(CN3CCOCC3)nc3sc4c(c23)CCC(C)C4)cc1C (configuration not stated) | 0 | 0 | 25 | 14 | -3 | 120*
CCC1(CC)C(=O)C2=C3C1[C@H](C(=O)OC)C=C(C(=O)OC)C[C@H]3[C@H]1C(=O)NC(=O)[C@H]1[C@H]2C (some centres not stated) | 0 | -6 | -1 | -11 | 1 | -4
Cc1ccc(NC(=S)c2nc3ccccc3[nH]2)c(C)c1 | 0 | 36 | 82* | -124 | -10 | 35
CCCCNc1c(-c2ccc(OC)c(SC3CCCCC3)c2)nc2cnccn12 | 0 | 21 | 104* | 35 | 39 | 2
Cc1cc(Br)c(Cl)cc1NC(=O)CN1C(=O)C2C3CC(c4ccccc4)C(C3)C2C1=O (configuration not stated) | 1 | 1 | 7 | 17 | -1 | 80*
Cc1ccc(S(=O)(=O)/N=C2/C=C(Sc3ncn[nH]3)C(=O)c3ccccc32)c(C)c1 | · | 129* | · | · | · | 103*
CCc1c(C)nc2cc(-c3cc(OC)cc(OC)c3)nn2c1N1CCN(CCN2CCOCC2)CC1 | -2 | 4 | 9 | 21 | 21 | 2
COc1ccccc1NC(=O)C(=O)NNC(=O)COc1ccc2ccccc2c1 | 2 | 3 | 67* | 27 | 26 | ·
CC(C)CN(C(=O)COC(=O)C12CC3CC(CC(Cl)(C3)C1)C2)c1c(N)n(Cc2ccccc2)c(=O)[nH]c1=O | -2 | 81* | 36 | 29 | 11 | -16
CC(C)(C)C(=O)NC(=S)Nc1cc(C(F)(F)F)ccc1N1CCOCC1 | -3 | -4 | -7 | 7 | -9 | -3
CN1CCN(C2Cc3ccccc3Sc3cc(C(F)(F)F)ccc32)CC1 (configuration not stated) | · | 41 | 12 | 50 | 53 | ?
COc1ccccc1NNC(=O)c1cc(C(C)(C)C)nn1Cc1ccccc1 | 3 | -1 | -5 | -11 | 17 | 30
CCn1c2ccccc2c2cc(NC(=O)c3cc(OC)cc(OC)c3)ccc21 | 0 | 70 | 2 | 43 | -11 | 84*
CCOc1ccccc1N1C(=O)c2ccc(C(=O)O)cc2C1=O | -2 | -4 | -6 | 18 | -2 | -2
Cn1c(=O)c2c(SCC(=O)N3CCOCC3)nc(-c3ccccc3F)nc2n(C)c1=O | 2 | · | 61* | 32 | 0 | -12
SMILES | MPTP inh | Beta apoptosis | SKKanGAS inh | Mdm2 MdmX PPI | Calb FLC | CSC inhib
Cc1ccc(/C=C2/NC(=O)N(Cc3ccccc3)C2=O)s1 | 0 | -2 | -5 | -45 | -28 | -9
COc1ccc(Br)cc1CN(C)CC(=O)NCc1ccc(F)cc1 | 0 | 98* | 3 | 21 | 16 | 12
Oc1c(Br)cc(Br)c2cccnc12 | 0 | · | · | · | · | ·
COc1ccc(C(=O)/C=C/c2cccs2)c(OC(=O)N2CCOCC2)c1 | 2 | -7 | -16 | -6 | 2 | -2
CC(C)(C)Nc1nc(NN)nc(NC(C)(C)C)n1 | -1 | 4 | 87* | 17 | 26 | 18
O=C(NC(CSSCC(NC(=O)c1ccccc1)C(=O)O)C(=O)O)c1ccccc1 (configuration not stated) | -1 | -3 | -1 | -8 | -4 | -5
Cc1ccc(C2C(C#N)=C(N)Oc3cc(N)ccc32)cc1 (configuration not stated) | 1 | 2 | -1 | 3 | -10 | 27
CC1CC(C)CN(S(=O)(=O)c2ccc(C(=O)Nc3nnc(C4CC4)o3)cc2)C1 (configuration not stated) | -3 | 27 | 68* | 49 | 3 | 63
O=C(Cc1ccc(Cl)cc1)NCCS(=O)c1ccc(Cl)cc1 (configuration not stated) | -2 | 3 | -4 | 1 | 9 | -17
N#Cc1ccc(-c2ccccc2)nc1SCC(=O)c1cc2ccccc2oc1=O | 4 | 1 | 109* | 6 | -5 | 20
Cc1cccc(OCCNC(=O)c2cccc(Oc3ccc(C(F)(F)F)cc3[N+](=O)[O-])c2)c1 | 38 | 1 | 15 | 6 | -12 | ?
CCN(Cc1ccccc1)S(=O)(=O)c1ccc(C(=O)Nc2nnc(-c3ccccc3OC)o2)cc1 | -24 | 11 | 94* | 42 | 83* | 6
CCOC(=O)c1cnn(-c2nc3c(C)cccc3s2)c1C(F)(F)F | -1 | 2 | 88* | 2 | ? | 7
CC(=O)Nc1ccc(N2CCCCC2)c(C(=O)Nc2cccc(C)c2)c1 | 5 | -1 | 17 | 19 | 94* | -1
C=CC1=C(C(=O)O)N2C(=O)C(NC(=O)Cc3ccccc3)C2SC1 (configuration not stated) | 0 | -9 | 95* | 20 | 5 | -10
Brc1ccc(-c2ccc(/C=N/Nc3nc4ccccc4[nH]3)o2)cc1 | 6 | 23 | 89* | 3 | 50 | 51
COc1ccc(CC2S/C(=N/N=C/c3ccccc3O)NC2=O)cc1 (configuration not stated) | 6 | 57 | 9 | 44 | -13 | ?
COC(=O)CSc1nc2sccc2c(=O)n1-c1ccccc1 | -1 | 1 | 6 | 13 | 6 | -8
Nc1ncnc(Sc2ncccn2)c1[N+](=O)[O-] | 0 | · | -5 | · | 85* | ·
CCCCCn1c(CN2CCN(c3cc(Cl)ccc3C)CC2)nc2c1c(=O)[nH]c(=O)n2C | 4 | 10 | 86* | 49 | 11 | 112*
COc1ccc(-c2cc(-c3ccccc3O)[nH]n2)cc1 | 3 | 8 | 29 | -186 | -3 | -11
CCOC(=O)c1cnc2ccc(OC)cc2c1NCc1ccccc1 | 2 | 24 | -3 | 6 | 55 | ·
CC(NC(=O)c1ccccc1)C(=O)N/N=C/c1ccco1 (configuration not stated) | 0 | -3 | -3 | -7 | -26 | ·
O=C(CN1CCCC1)Nc1sc2c(c1C(=O)Nc1ccc(Br)cc1)CCC2 | 3 | · | 61* | -7 | 9 | 12
CCN(Cc1nc2ccccc2n1C)c1ccccc1 | 0 | -1 | 10 | -7 | 5 | -13
